Reference: the supplement of paper PMC4206461
Unmarked numbers belong to inactive results.

Tested on: Pseudomonas aeruginosa PA14 wild type
Assay: respiration area under curve with compound as sole nitrogen source, 24 h (OmniLog AUC (arbitrary units)); higher = more respiration / better utilisation as nitrogen source, active = 2000 or more
Experimental: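 Biolog Phenotype MicroArray plates PM6-PM8: each di/tripeptide is the sole nitrogen source (IF-0 medium with succinate/ferric citrate and dye mix A). Tetrazolium reduction was read in the OmniLog every 15 min for 24 h at 37°C and summarised as area under the respiration curve (arbitrary units). The paper counts values below 2000 as no respiration and above 8000 as solid respiration. Replicate datasets are averaged.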

Compound	respiration area under curve
CC(C)[C@H](NC(=O)[C@@H](N)CO)C(=O)O (plate: PM7)	8700 (active)
NCC(=O)N[C@@H](CCCN=C(N)N)C(=O)O (plate: PM6)	8640 (active)
CC(C)C[C@H](N)C(=O)N[C@H](CC(C)C)C(=O)O (plate: PM8)	0
CC[C@H](C)[C@H](N)C(=O)N[C@@H](Cc1ccccc1)C(=O)O (plate: PM6)	2830 (active)
CC(C)[C@H](NC(=O)[C@H](C)N)C(=O)O (plate: PM8)	9240 (active)
CC(C)C[C@H](NC(=O)[C@@H](N)Cc1c[nH]c2ccccc12)C(=O)O (plate: PM7)	3760 (active)
